Our source for the inhibition values is PubChem BioAssay AID778 (Sanford-Burnham Center for Chemical Genomics, 2007).

Out of some 96,000 compounds screened, about 20,000 (21%) were called active. The list is a sample of the results. A number with no mark means an inactive call.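 Rule for the calls: active = CYP2C19 inhibition above a set limit at 5 µM in the primary screen (cut at about 50% in these data); inactive = the rest.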

In general, inhibition refers to the change of the read-out against control, counted positive when it falls.

Sequence of Cytochrome P450 2C19 (Homo sapiens) (P33261 whole entry, looked up): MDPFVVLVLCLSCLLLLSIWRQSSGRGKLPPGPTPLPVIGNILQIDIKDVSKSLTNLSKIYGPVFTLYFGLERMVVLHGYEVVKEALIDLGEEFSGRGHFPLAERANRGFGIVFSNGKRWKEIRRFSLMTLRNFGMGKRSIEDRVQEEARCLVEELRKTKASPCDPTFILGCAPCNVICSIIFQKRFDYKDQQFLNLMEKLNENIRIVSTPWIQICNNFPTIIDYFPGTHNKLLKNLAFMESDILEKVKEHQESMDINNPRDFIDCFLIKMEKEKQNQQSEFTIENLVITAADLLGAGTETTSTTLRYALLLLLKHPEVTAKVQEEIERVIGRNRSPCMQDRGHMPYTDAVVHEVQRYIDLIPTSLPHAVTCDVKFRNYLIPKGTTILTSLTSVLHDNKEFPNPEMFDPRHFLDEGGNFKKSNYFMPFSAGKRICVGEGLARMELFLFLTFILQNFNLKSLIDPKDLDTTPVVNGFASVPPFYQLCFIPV

The assay concerns the target Cytochrome P450 2C19 (Homo sapiens) (UniProt P33261). In words: blockers of cytochrome P450 2C19 activity – biochemical, luminescence, ADME assay, primary screen (AID 778).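 Note: plate controls were negative control wells for no effect and 2.5 mM tranylcypromine positive control for full effect.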 As to conditions: CYP2C19 Supersomes, luciferin-H EGE luminescence, 30 min; at 5 µM; hits give high values.
As to `CCOC(=O)Nc1ccc(NC(=O)OCC)cc1`, the inhibition is -15.6%. Under `Fc1ccccc1OCCSc1nc2ccccc2o1` stands 46.8%. Under `CCCCCC(=O)Nc1ccc2oc(-c3ccncc3)nc2c1` stands 77.7% (active); under `CC(c1ccccn1)N(CCN(C)C)C(=S)Nc1ccccc1F` (centres undefined), 13.7%. The same measure for `Cc1ccccc1OCC(=O)Nc1ccc(N2CCN(C(=O)C(C)C)CC2)c(Cl)c1`: 42.7%; for `CSc1nc(O)c(Cc2ccccc2)c(=O)[nH]1`: 26.1%; for `CC(C)c1ccc(NS(=O)(=O)c2cn(C)c(=O)n(C)c2=O)cc1`: 34%. Regarding `C=CCNc1nnc(SCC(=O)N2CCCCC2)c2ccccc12`, the inhibition is 50.6% (active). Under `Cc1cccc(-n2c(N)cc(=O)nc2SC(C)C(=O)NC2CCCCC2)c1` (centres undefined) stands 12.9%; under `O=C(O)CSc1nccn1-c1cccc(Cl)c1`, 43.9%; under `Cc1nn(C)c(Oc2ccc(Cl)cc2)c1C=O`, 27.7%. Under `Cc1ccc(NC(=O)CSc2nnc(-c3cnccn3)n2Cc2ccco2)cc1C` stands 5.5%; under `N#CC1=C(N)Oc2cc(O)ccc2C1C1CCCCC1` (centres undefined), 35.8%; under `Cc1cccc(N2CCN(C(=O)c3cnn4c(C(F)F)cc(-c5ccccc5)nc34)CC2)c1C`, 51% (active).

On to `CC(C)Oc1ccc(Oc2ccc(C(F)(F)F)cn2)cc1`, for which the inhibition was 23.2%. Under `COc1ccc(-n2c(Cc3cccn3C)nnc2SCC(=O)Nc2cc(C)cc(C)c2)cc1` stands 20.6%. Regarding `O=c1/c(=C/c2ccc(CNS(=O)(=O)c3ccccc3)o2)sc2n1CCN=2`, the inhibition is 52.4% (active). Under `CC(=O)N1CSCC1C(=O)O` (centres undefined) stands 2.2%; under `CC(C)(C)NS(=O)(=O)c1ccc(NC(=O)NC2CCCCC2)cc1`, 8%. The same measure for `Cc1cc(C(=O)COC(=O)CCCN2C(=O)c3ccccc3C2=O)c(C)n1C`: -0.8%; for `CC(=O)Oc1ccc(C(=O)Nc2nccs2)cc1`: 16.7%. Regarding `Nc1nnnn1/N=C/c1cccs1`, the inhibition was 1.7%. Under `O=C(O)CCN1C(=O)CC2(CCCCC2)C1=O` stands -6.7%; under `Cc1ncc(CC(=O)n2cc(C(=O)c3cc(Cl)ccc3O)cn2)s1`, 61% (active).

Take `O=C(OCc1nnc(-c2ccccc2)o1)c1ccc2c(c1)C(=O)N(CCc1ccccc1)C2=O`: the inhibition is 0.5%. On to `CN1CCN(CC(=O)Nc2sc3c(c2C#N)CCC(C(C)(C)C)C3)CC1` (centres undefined), for which the inhibition was 26.1%. Consider `CCc1c(C)nc(N2CCN(Cc3ccccc3)CC2)[nH]c1=O`, for which the inhibition was 2.4%. The same measure for `CNC(=O)c1c(NC(NC(=O)c2ccco2)C(=O)c2ccc(Cl)cc2)sc2c1CCCC2` (centres undefined): 21.4%. Under `CCC(=O)NC(=Nc1nc2ccccc2s1)NC(=O)CC` stands -0.9%.

For `Cc1cccc(-n2c(O)c(C=Nc3ccccc3N)c(=O)[nH]c2=O)c1`, the inhibition is -2.2%.

In the case of `COc1ccc(-c2nc(SCC(=O)N3CCOCC3)n[nH]2)cc1`, the inhibition was 1%. With `Cc1cccc(NC(=O)C2CCN(S(=O)(=O)c3cccc4cccnc34)CC2)c1`, the inhibition was 40.7%.

On to `O=S(N1CCCCCC1)C12CC3CC(CC(C3)C1)C2` (centres undefined), for which the inhibition was 77.6% (active). The same measure for `CC(=O)Cc1nsc(NC(=O)c2csc3c2CCCC3)n1`: 42.6%; for `COc1cccc(-c2nc3cc(C)ccc3o2)c1`: 42.7%. Regarding `Cc1cccc(NC(=O)CN2CCCN(S(=O)(=O)c3ccc(Br)s3)CC2)c1`, the inhibition was 67.4% (active). As for `CCC(C)Sc1nnc(-c2c[nH]c3ccccc23)n1CCOC` (centres undefined), the inhibition was 15.6%. The same measure for `COC(=O)c1cc(S(=O)(=O)NC2CCN(Cc3ccccc3)CC2)cn1C`: 0.8%; for `CCOC(=O)N1CCN(C(=O)c2ccc(CN(c3ccc(C)c(C)c3)S(C)(=O)=O)cc2)CC1`: 57.3% (active).

Consider `COc1ccc(-c2c3c(=O)n(C)c(=O)n(C)c3cn2NC(C)=O)cc1`, for which the inhibition was -2.1%. The same measure for `O=c1c2ccccc2nc2n1C(CSCc1ccccc1)CS2` (centres undefined): 63.8% (active); for `Cc1nc(C)c2c(c1C(F)(F)F)-c1ccccc1C2(F)F`: -21.2%.

In the case of `O=C(Nc1nnc(C2CC2)s1)c1ccccn1`, the inhibition is 20.4%. Take `Cc1nc(NCc2ccccc2)c(C(N)=O)c2c1COC(C)(C)C2`: the inhibition is 48.5%. Under `CCOc1ccc(S(=O)(=O)NCCSc2ccccc2)cc1` stands 98.7% (active). The same measure for `COc1ccc(CC(=O)Nc2ccc(-c3nnc(-c4ccccc4)o3)cc2)cc1`: 18%; for `COc1ccc(-c2cc(C(=O)NCc3ccco3)no2)cc1OC`: -19.3%. The same measure for `NC(=O)C1CCN(C2OC(=O)c3ccccc32)CC1` (centres undefined): -2%; for `O=C(Oc1ccccc1)Oc1ccc2c(c1)oc(=O)c1ccccc12`: -10.9%. On to `O=C(c1ccccc1-c1ccccc1)N1CCOCC1`, for which the inhibition was 10.3%.

`CC(C)(C)c1cc2cccnc2n1Cc1ccccc1`: the inhibition is 13.8%. The same measure for `CCc1nnc(NC(=O)c2ccc(S(=O)(=O)NC3CCCCC3)cc2)s1`: 14.5%; for `Cc1ccc(S(=O)(=O)NCc2csc(C)n2)c(C)c1`: 13.3%. Under `Cc1ccc2c(c1)C(O)(CC(=O)c1cccnc1)C(=O)N2` (centres undefined) stands 10.2%; under `CCn1c(Cc2cccs2)nnc1SCC(=O)c1ccc(C)cc1`, 94.1% (active); under `Cc1nc(-c2ccccc2)sc1-c1nc(-c2ccccc2)ncc1S(=O)(=O)c1ccccc1`, 5.1%.

As to `COc1ccc(CCn2nnnc2C(c2ccccc2)N2CCN(C)CC2)cc1OC` (centres undefined), the inhibition is 2.7%. The same measure for `Cc1ccc(S(=O)(=O)N2CCCC2CO)cc1` (centres undefined): 18.4%; for `O=C(Cn1cnc2ccccc2c1=O)NCC1COc2ccccc2O1` (centres undefined): 22.7%. The same measure for `Cc1ccc(NC(=O)Cn2nc(C)c3ccccc3c2=O)c(C)c1`: 56.1% (active).

As to `COc1ccc(Cc2nnc(SCC(=O)c3cccc([N+](=O)[O-])c3)n2C)cc1`, the inhibition is 15.5%. Under `O=C(c1ccc(S(=O)(=O)N2CCOCC2)cc1)N1CCN(c2ccccc2)CC1` stands -4.7%; under `CCC(=O)c1ccc(OCC(O)CN2C(=O)NC(C)(C)C2=O)cc1` (centres undefined), 31.7%; under `Cc1cccc(-c2noc(-c3ccc(F)cc3)n2)c1`, 32.6%.
